# From PubChem BioAssay
# Only a selection was taken, and hits are over-represented in it overall.
# AMA1-RON2 inh = disrupts binding of P. falciparum AMA1 to RON2; AlphaScreen AMA1-biotinylated RON2 peptide binding; Potency, µM (top dose mostly 58.2 µM), for inactives: top-dose activity change, negative = inhibition, usual class: inhibitors; actives 0.2% (n = 360,000); AID 720542; active means well fitted inhibition curve with a large enough effect; inconclusive means small, poorly fitted or top-dose-only effect; inactive means no such curve, though single readings can be large or run the other way;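 further: potency means the concentration at half of the fitted maximal effect; 0% = vehicle wells and -100% = peptide control; nearly all actives have a fitted effect of over 45% in size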
#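 AMA1 (3D7) with his tag at 25 nM final met compounds first, then biotinylated RON2 peptide at 25 nM; detection used donor plus acceptor beads, 10 µg/mL apiece, read by AlphaScreen after 30 min at room temperature.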
# Marburg entry inh = Marburg virus entry inhibition; AID 540276; Marburg virus pseudotyped entry inhibition, cell reporter; actives 1.8% (n = 300,000); Potency, µM (doses to about 37.8 µM), for the others: top-dose activity change, negative = inhibition, usual class: inhibitors; calls by dose curve; tested in HEK293 cells; further: potency means the concentration at half of the fitted maximal effect; on the % scale 0 is the no-effect control and ±100 the full control effect
# Lassa entry inh = blocks Lassa virus binding to or entry into cells; Lassa virus pseudotype entry inhibition, cell reporter; AID 540256; Potency, µM (top dose mostly 37.9 µM), for the others: at the top dose activity change, negative = inhibition, usual class: inhibitors; actives 1.2% (n = 300,000); calls by dose curve; tested in HEK293 cells; further: potency means the concentration at half of the fitted maximal effect; on the % scale 0 is the no-effect control and ±100 the full control effect; nearly all actives have a fitted effect of over 50% in size
# Shiga inhibitor = Shiga toxin inhibition | Vero cells, Shiga toxin protein synthesis inhibition reporter | inhibition, % at 38.7 µM | actives 9.2% (n = 290,000) | AID 2315; in the data active means inhibition mostly above about 28%, no sharp cut-off; inactive means mostly below about 43%; further: 0% is about no effect
# CHX counter = affects cycloheximide protein synthesis inhibition readout, counter-screen. actives 12% (n = 300,000). AID 2314. max response, %. cell reporter, cycloheximide protein synthesis inhibition counterscreen; in the data active means max response mostly above about 13%, no sharp cut-off; inactive means mostly below about 14%; further: read at 38.3 µM for the half of the compounds with a filed dose; 0% is about no effect
# An asterisk follows results filed as active; ? = inconclusive; / = not tested or not shown; + = active, no number; ! = a repeat was not active; [ ] = remark or other dose.
SMILES,AMA1-RON2 inh,Marburg entry inh,Lassa entry inh,Shiga inhibitor,CHX counter
Cc1csc(=O)n1CCC(=O)OCC(=O)NCc1ccccc1,8%,/,/,/,/
O=C(Nc1ccc2ccccc2c1)c1cccc([N+](=O)[O-])c1,0%,?,?,74*,20*
Cc1ccc(C(=O)Nc2cc(Cl)ccc2OC(=O)c2ccc(C)cc2)cc1,/,3%,/,98*,36*
Cc1ccc(-n2ncc3c(NCc4ccccc4)ncnc32)cc1,4%,5%,?,103*,111*
CCOC(=O)c1sc(NC(=O)CCCn2nc([N+](=O)[O-])c(Cl)c2C)c(C(=O)OCC)c1C,-28%,-1%,-12%,-1,-1
CC(C)CC1NC(=O)N(CC(=O)c2ccc3c(c2)OCCO3)C1=O (stereo not given),-8%,20%,0%,135*,34*
COc1ccc(-n2c(=O)c3c(c4cc(OC)ccc4n3C)n(Cc3cc(C)ccc3C)c2=O)cc1,/,/,9%[46.1 µM],/,/
Cc1csc(NC(=O)Nc2ccc(Cl)cc2)n1,-14%,-16%,2%,62*,48*
O=C(NCc1ccccn1)c1nc(-c2cccs2)no1,40%,10%,9%,43,-1
CCOC(=O)C1CCN(C(C(=O)Nc2ccc3c(c2)OCCO3)c2ccccc2)CC1 (stereo not given),-8%,1%,?,-3,-1
COc1ccc(S(=O)(=O)N2CCN(CC(=O)NC3CC3)CC2)cc1,2%,19%,1%,-5,-2
CC1(C(=O)NS(=O)(=O)c2cccc(OC(F)F)c2)CCN1C(=O)Cc1ccsc1 (stereo not given),-12%,/,/,/,/
CCCC(=O)N1CCCC1(C)C(=O)Nc1ccc(-n2cncn2)cc1 (stereo not given),-2%,/,/,/,/
COc1ccc(CNC(=O)Cn2ncn3cccc3c2=O)cc1,/,/,/,30,26*
O=C(Nc1ccccc1)c1cc2n(n1)C(C(F)(F)F)CC(C1CC1)N2 (stereo not given),-1%,0%,22%,58*,36*
CCc1cccc2c(C(=O)COC(=O)/C=C/c3ccccc3OC)c[nH]c12,-11%,15%,24%,20,-1
Cc1ccc2[nH]c3c(=O)n(CCCN4CCOCC4)cnc3c2c1,8%,-5%,2%,33,10
CC1CCc2c(sc3nc(CSc4nnnn4C)[nH]c(=O)c23)C1 (stereo not given),6%,-11%[46.1 µM],17%,26,18*
O=C(NCCCN1CCCC1)c1[nH]c(C(F)(F)F)nc1-c1ccccc1,8%,/,/,/,/
CCCNC(=O)CN1C(=O)NC(CCSC)C1=O (stereo not given),1%,4%[46.1 µM],?,2,-3
Cc1cc(C)c2c(CN3CCN(C)CC3)cc(=O)oc2c1,8%,?,-3%,-16,-1
O=C(COc1ccccc1Br)NCc1ccccn1,51%,?,26%,64*,29*
CCOC(=O)c1cnc2ccc(C)cc2c1N(C)Cc1ccccc1,30%,?,?,22,2
CCC(=NCCc1c[nH]c2ccccc12)c1c(O)n(-c2ccc(C)cc2)c(=O)[nH]c1=O,2%,?,1.8µM*,9,-1
N/C(=N\OC(=O)/C=C/c1ccccc1)c1ccccc1,0%,-5%,?,92*,35*
SMILES,AMA1-RON2 inh,Marburg entry inh,Lassa entry inh,Shiga inhibitor,CHX counter
O=C(N/N=C/c1cccc(Br)c1)c1ccc(Br)cc1,11%,-14%[46.1 µM],2%[46.1 µM],33,22*
CCC(=O)N1CCc2cc(S(=O)(=O)CCC(=O)N3CCN(c4cccc(C)c4)C(C)C3)ccc21 (stereo not given),/,-18%[46.1 µM],-28%[46.1 µM],/,/
O=C(O)c1cnn(-c2nc(-c3ccc(Br)cc3)cs2)c1C(F)(F)F,-6%,/,/,53*,45*
Cc1ccc(C(=O)NCc2ccccc2)cc1Br,4%,14%,-9%,24,17*
Cc1cc(C)c(S(=O)(=O)N2CCN(C(=O)c3c(C)nn(-c4ccccc4)c3Cl)CC2)c(C)c1,-8%[11.6 µM],14µM*,?,/,/
Cc1cc(C)c2c(C)c(C(=O)N3CCC(c4nc5ccccc5s4)CC3)oc2c1,/,-15%[46.1 µM],-6%[46.1 µM],/,/
CCN(CC)CC(=O)Nc1ccc2c(c1)N(C(=O)CN(CC)CC)c1ccccc1CC2,15%,8.2µM*,?,-19,14
COc1ccc(-c2nnc3n2N=C(c2ccc(OC)c(OC)c2)CS3)cc1,/,/,/,-4,3
CCc1cc(C(=O)Nc2ccccc2)cs1,1%,-18%,?,106*,41*
COc1ccc(-c2cn3ccc4ccccc4c3n2)cc1,-10%,-20%,?,64*,37*
O=c1c2ccccc2nc(-c2ccco2)n1/N=C/c1ccccc1O,3%,13%,-9%,-32,2
CCn1cc(C(=O)N2CCN(c3ccccc3OC)CC2)c(=O)c2cc(S(=O)(=O)N3CCC(C)CC3)ccc21,/,11%[46.1 µM],7%[46.1 µM],/,/
O=C(Nc1ccc2c(c1)OCCO2)C1CCCN1C(=O)Nc1ccc(F)cc1 (stereo not given),-7%,-10%[46.1 µM],-5%[46.1 µM],32,12*
Cc1nc(C)c(-c2csc(N)n2)s1,12%,-1%,13%,-10,-1
Cc1ccc(-n2c(C)csc2=N)cc1,53%,?,-16%,55*,56*
Cc1cccc(C(=O)OCC(=O)N(C)c2ccccc2)c1C,-10%,-10%[46.1 µM],?,35*,14*
Cc1cc([N+](=O)[O-])ccc1P(=O)(O)c1ccc([N+](=O)[O-])cc1C,10%,20%,-1%[46.1 µM],/,/
O=C(NN1CCCCC1)c1cccc(COc2ccc(Cl)cc2)c1,-3%,?,?,90*,76*
O=C(NCc1ccco1)C1CCN(C(=O)c2cc3sccc3n2Cc2ccc(Cl)cc2)CC1,2%,12µM*!,?,-2,-1
CCOC(=O)N1CCN(C(=O)CN(C)S(=O)(=O)c2ccc(F)cc2)CC1,-3%,0%[46.1 µM],-2%,7,5
CCOC(=O)c1sc(=NC(=O)c2cccc(C)c2)n(C)c1C,9%,7%[46.1 µM],?,123*,24*
O=C1NC[C@@H](CCCCN2CCN(CCc3ccccc3)C(=O)C2=O)N(Cc2ccccc2)C1=O,3%,/,/,/,/
CC(C)c1nnc(N2C(=O)C(O)=C(C(=O)c3cccs3)C2c2ccccc2)s1 (stereo not given),-1%,/,/,55*,21*
COc1ccc(Nc2oc(/C=C/c3ccc(F)cc3)nc2C#N)cc1,/,5%[46.1 µM],-1%[46.1 µM],/,/
O=c1[nH]cc(F)c(=O)n1C1OC(CO)C(O)C1O (stereo not given),0%,/,/,/,/
SMILES,AMA1-RON2 inh,Marburg entry inh,Lassa entry inh,Shiga inhibitor,CHX counter
COc1ccc(NC(=O)c2c(C)oc3ccc(O)c(CN4CCCC(C)C4)c23)cc1 (stereo not given),/,?,-14%[46.1 µM],/,/
Nc1c(C(=O)NC2CCCC2)sc2nc(-c3cccs3)ccc12,16%,17%,29%,39,22*
COc1ccc(NC(=O)CCSc2nnnn2C)cc1,7%,24%,23%,51,25*
Cn1cnc([N+](=O)[O-])c1Sc1ncnc2nc[nH]c12,9%,18µM*,?,0,0
O=C(NC1CCCCC1)c1ccc2c(c1)OCCO2,-2%,?,-9%[46.1 µM],42*,21*
C/C(=N\NC(=O)c1ccc(O)cc1)c1cc2ccccc2o1,19%,-1%[46.1 µM],/,59*,29*
COc1ccc(Cl)cc1S(=O)(=O)N(C)CC(=O)N1CCOCC1,11%,-19%[46.1 µM],-17%[46.1 µM],-2,-5
CCN(CC)S(=O)(=O)c1ccc(N2CCOCC2)c(NS(=O)(=O)c2ccc(C(C)C)cc2)c1,11%,-2%,-14%,-9,-3
Cc1nc(-c2ccccc2)sc1C1(C)CC(c2c(Cl)cccc2Cl)=NO1 (stereo not given),-2%,/,/,53*,20*
